The list is not random: actives were taken first. Their share in the collection is about 8.3%.
Chronic BCR inh – inhibitors of chronic active B-cell receptor signaling. ABC-DLBCL IkBa-CBG/CBR reporter, luminescence ratio, 4 h. Potency, µM (series often up to 46.1 µM), for inactives: at the top dose activity change, negative = inhibition, hits mostly inhibitors. 340,000 tested, 0.05% active. AID 493014; active = well fitted inhibition curve with a large enough effect in the signal ratio, with a control signal flat, not every such curve was filed as active; inconclusive = small, poorly fitted or top-dose-only effect, or effect the other way, or a change in a side signal; the % refers to the signal ratio;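 also: potency is read from the fitted curve at half-maximal effect; plate controls were basal doxycycline-induced cells for no effect and cells given 10 µM MG132 for full effect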
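TMD8 human ABC-DLBCL cells with doxycycline-inducible IκBα–green luciferase fusion and unfused red luciferase, in 0.5% FBS medium; compounds up to 46 uM, 4 h at 37C. Green/red luminescence ratio, filter-overlap corrected, fitted to concentration-response curves.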
MCF10A rerep – DNA re-replication induction in MCF 10a cells; MCF 10A DNA re-replication, Hoechst nuclear intensity, 48 h; Potency, µM (highest dose often 46.1 µM), for inactives: at the highest dose activity, positive = re-replication, hits mostly activators; 350,000 tested, 2.9% active; AID 624296; also: potency is read from the fitted curve at half-maximal effect; % of control where 0% means no effect; nearly all actives have a fitted effect of over 50% in size
SW480 rerep – inducers of DNA re-replication in SW480 colon cancer cells; SW480 DNA re-replication, Hoechst DNA content imaging, 48 h; Potency, µM (top dose mostly 46.1 µM), for the others: top-dose re-replication activation, most hits filed as activators; 340,000 tested, 1.8% active; AID 624297; also: potency is read from the fitted curve at half-maximal effect; % of control where 0% means no effect; nearly all actives have a fitted effect of over 55% in size
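Image-based DNA-content assay: after two days of treatment, nuclei were labelled with the DNA dye Hoechst and imaged, and hits were compounds raising the count of nuclei showing high fluorescence intensity.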
Giardia kill – kills Giardia lamblia. Giardia lamblia trophozoite viability. activity change, % at 7.66 µM, hits read low. 340,000 tested, 0.15% active. AID 540267; in the data active = activity change below about -80%; inconclusive = between about -30% and that limit;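 also: parasites exposed to compound for two days anaerobically before the ATP read; % is scaled to controls: 0 for no effect and ±100 for the full control effect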
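ATP-content bioluminescence gauges trophozoite survival. Cells (100/well) receive compound and incubate anaerobically for 48 hrs at 37 deg C; detection reagent follows for 15-30 min at room temperature.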
Gal4-VP16 FLuc – inhibits Gal4-VP16 luciferase reporter, ROR gamma counter-screen; Drosophila S2 Gal4-VP16 UAS-luciferase, luminescence, 20 h; Potency, µM (titrated, usually from 53.6 µM), for the others: top-dose activity, negative = inhibition, actives largely listed as inhibitors; 310,000 tested, 3.5% active;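 also: Gal4-VP16 expression switched on by copper sulfate through the metallothionein promoter; potency is read from the fitted curve at half-maximal effect; % is scaled to controls: 0 for no effect and ±100 for the full control effect; nearly all actives have a fitted effect of over 50% in size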
RORg inh – inhibitors of mouse ROR gamma transcriptional activity; Drosophila S2 Gal4-RORgamma UAS-luciferase reporter, 20 h; Potency, µM (top dose mostly 53.6 µM), inactives show at the top dose activity change, negative = inhibition, hits mostly inhibitors; 310,000 tested, 5.4% active; also: potency is read from the fitted curve at half-maximal effect; % is scaled to controls: 0 for no effect and ±100 for the full control effect; nearly all actives have a fitted effect of over 60% in size
Target sequence (P51450 whole entry, looked up, the tested form may be a part): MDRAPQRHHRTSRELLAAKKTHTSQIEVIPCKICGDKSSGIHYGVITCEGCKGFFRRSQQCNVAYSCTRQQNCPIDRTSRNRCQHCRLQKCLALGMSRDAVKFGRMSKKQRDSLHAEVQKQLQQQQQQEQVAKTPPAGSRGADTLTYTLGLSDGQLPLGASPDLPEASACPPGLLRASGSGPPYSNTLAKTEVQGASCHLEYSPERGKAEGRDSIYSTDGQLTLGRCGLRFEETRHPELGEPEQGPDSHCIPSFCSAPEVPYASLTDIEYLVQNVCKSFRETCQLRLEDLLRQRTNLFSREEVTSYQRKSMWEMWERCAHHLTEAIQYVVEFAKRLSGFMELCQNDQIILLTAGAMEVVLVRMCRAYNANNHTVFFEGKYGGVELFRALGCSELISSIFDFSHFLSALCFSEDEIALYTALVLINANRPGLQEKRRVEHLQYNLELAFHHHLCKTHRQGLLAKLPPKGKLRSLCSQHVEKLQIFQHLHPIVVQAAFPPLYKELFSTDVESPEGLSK
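Using a luciferase readout, inhibitors were identified by reduced reporter activity in Drosophila cells coexpressing a copper-inducible Gal4–ROR gamma fusion and UAS-driven Photinus luciferase, incubated 20 hr after 700 uM copper sulfate.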
An asterisk follows results filed as active; [ ] = remark or other dose. Unless noted, calls follow the shape of the dose curve; as a rule, active = well fitted curve in the direction sought with a large enough effect; inconclusive = small, poorly fitted or top-dose-only effect, or another doubt; inactive = no such curve, though single readings can be large; an effect the other way counts as inactive or inconclusive.

Results for N#Cc1ccc(-c2nc3cc(Cl)ccc3c(=O)n2O)cc1 ?
Chronic BCR inh: 7.4%; MCF10A rerep: inconclusive; SW480 rerep: inconclusive; Giardia kill: 13.9; Gal4-VP16 FLuc: inconclusive; RORg inh: -76.8%

What do the screens show for `COc1ccc(/C=N/NC(=O)c2ccc3c(c2)OCCO3)cc1[N+](=O)[O-]`?
Chronic BCR inh: inconclusive; MCF10A rerep: -3.8%; SW480 rerep: -2.6%; Giardia kill: 10.7; Gal4-VP16 FLuc: -1.0%; RORg inh: 19.9%

What do the screens show for `CCCCn1c(/C=N/Nc2nc3ccccc3[nH]2)nc2ccccc21`?
Chronic BCR inh: -11.0%; MCF10A rerep: inconclusive; SW480 rerep: 8.2µM*; Giardia kill: 1.4; Gal4-VP16 FLuc: 1.58µM*; RORg inh: 1.78µM*

Results for CCOc1ccc(-c2c(C(=O)N/N=C/c3sccc3C)nnn2-c2nonc2N)cc1 ?
Chronic BCR inh: 13.1%; MCF10A rerep: 6.7%; SW480 rerep: -9.8%; Giardia kill: -3.4; Gal4-VP16 FLuc: 8.91µM*; RORg inh: 3.16µM*

Results for Cc1ccccc1C(=O)NC(=S)Nc1ccc(S(=O)(=O)N(C)c2ccccc2)cc1 ?
Chronic BCR inh: inconclusive; MCF10A rerep: 11.4%; SW480 rerep: 13.7%; Giardia kill: -17.0; Gal4-VP16 FLuc: inconclusive; RORg inh: 11.2µM*

What do the screens show for `COc1ccc(NC(=O)n2ncc3c(C)cccc32)cc1`?
Chronic BCR inh: inconclusive; MCF10A rerep: inconclusive; SW480 rerep: inconclusive; Giardia kill: -24.8; Gal4-VP16 FLuc: 2.51µM*; RORg inh: inconclusive

Results for COc1cc(/C=C/c2ccc(O)cc2)cc(OC)c1 ?
Chronic BCR inh: 12.6µM*; MCF10A rerep: 18.0%; SW480 rerep: inconclusive; Giardia kill: -13.2; Gal4-VP16 FLuc: inconclusive; RORg inh: inconclusive

Results for CCOC(=O)[C@H]1[C@H]2COc3ccc(Br)cc3[C@@H]2N2C(=O)c3cc(F)c(F)cc3NC(=O)[C@@]12C ?
Chronic BCR inh: inconclusive; MCF10A rerep: 25.2%; SW480 rerep: 9.7%; Giardia kill: -6.8

What do the screens show for `COc1ccc(/C=N/NC(=O)c2ccccc2O)cc1COc1ccccn1`?
Chronic BCR inh: inconclusive; MCF10A rerep: 9.1%; SW480 rerep: inconclusive; Giardia kill: -0.9; Gal4-VP16 FLuc: 6.3%; RORg inh: -9.2%

How did CCC(Sc1nc(N)c(NC(=O)c2ccco2)c(=O)[nH]1)C(=O)O (centres undefined) do in these assays?
Chronic BCR inh: 4.0%; MCF10A rerep: -7.6%; SW480 rerep: -23.6%; Giardia kill: 0.3; Gal4-VP16 FLuc: -5.0%; RORg inh: 21.1%

What do the screens show for `O=C(CSc1nc2[nH]ncc2c(=O)[nH]1)Nc1cccc([N+](=O)[O-])c1`?
Chronic BCR inh: 15.9%; MCF10A rerep: 4.1%; SW480 rerep: -74.9%; Giardia kill: -27.4

What do the screens show for `O=C(NN=Cc1ccc(F)cc1)C1CC1`?
MCF10A rerep: 5.5%; SW480 rerep: -6.8%; Giardia kill: -26.6

Results for Cc1ccc(C=Nc2cc([N+](=O)[O-])ccc2C)s1 ?
Chronic BCR inh: -1.2%; MCF10A rerep: 1.4%; SW480 rerep: -1.4%; Giardia kill: -7.1; Gal4-VP16 FLuc: -0.6%; RORg inh: -9.4%

Results for CC(Sc1nnc(CN2CCCC2)n1Cc1ccccc1)C(=O)Nc1ccc(F)cc1Cl (centres undefined) ?
MCF10A rerep: inconclusive; SW480 rerep: 3.66µM*; Giardia kill: 7.0

Results for CC(C)(C)c1ccc(-c2noc(CCC(=O)NCC3CCCO3)n2)cc1 (centres undefined) ?
Chronic BCR inh: inconclusive; MCF10A rerep: 2.2%; SW480 rerep: -5.5%; Giardia kill: -16.6; Gal4-VP16 FLuc: 10µM*; RORg inh: 1µM*

How did CCC(=O)Nc1nnc(S(=O)(=O)N(C)c2cc(C)cc(C)c2)s1 do in these assays?
Chronic BCR inh: inconclusive; MCF10A rerep: 1.8%; SW480 rerep: -36.2%; Giardia kill: 9.8; Gal4-VP16 FLuc: -1.9%; RORg inh: 1.4%

What do the screens show for `Cc1nn(-c2ccccc2)c2c1C(c1ccc(O)c(O)c1)N1C(=N2)C(Nc2ccccc2)=Nc2ccccc21` (centres undefined)?
Chronic BCR inh: 11.5%; MCF10A rerep: inconclusive; SW480 rerep: inconclusive; Giardia kill: 10.9; Gal4-VP16 FLuc: inconclusive; RORg inh: 15.0%

How did CC1(C)OC2OC(C(=O)N/N=C/c3cc(Br)ccc3O)C3OC(C)(C)OC3C2O1 (centres undefined) do in these assays?
Chronic BCR inh: -0.1%; MCF10A rerep: inconclusive; SW480 rerep: 16.4µM*; Giardia kill: 10.8; Gal4-VP16 FLuc: inconclusive; RORg inh: 1.58µM*

What do the screens show for `CCOC(=O)C1CCCN(C(=O)Cn2nc(C)n3nc(-c4ccccc4)cc3c2=O)C1` (centres undefined)?
Chronic BCR inh: -3.8%; MCF10A rerep: -3.9%; SW480 rerep: -17.9%; Giardia kill: 6.1; Gal4-VP16 FLuc: -10.1%; RORg inh: 12.8%

How did CC(C)(C)c1ccc(-c2noc(CCC(N)=O)n2)cc1 do in these assays?
Chronic BCR inh: inconclusive; MCF10A rerep: -180.9%[0.0737 µM]; SW480 rerep: inconclusive; Giardia kill: -29.3; Gal4-VP16 FLuc: -17.1%; RORg inh: inconclusive

How did CCC(c1ccc(O)c(O)c1)C(CC)c1ccc(O)c(O)c1 (centres undefined) do in these assays?
MCF10A rerep: -12.8%; SW480 rerep: 10.3µM*; Giardia kill: -1.8

Results for COc1ccc(NC(=S)N/N=C2\CC(C)(C)Oc3ccc(OC)cc32)cc1 ?
Chronic BCR inh: -13.3%; MCF10A rerep: 4.9%; SW480 rerep: -3.6%; Giardia kill: -14.4; Gal4-VP16 FLuc: 2µM*; RORg inh: 1.41µM*

What do the screens show for `c1ccc(CNc2ncnc3nc(N4CCOCC4)[nH]c23)cc1`?
Giardia kill: -1.9

How did Cc1cccc(NC(=O)c2nc[nH]c2C(=O)N[C@@H](CCCCNC(=O)OC(C)(C)C)C(=O)OC(C)(C)C)c1 do in these assays?
Chronic BCR inh: 1.9%; MCF10A rerep: inconclusive; SW480 rerep: 5.4%; Giardia kill: -14.2; Gal4-VP16 FLuc: 15.8µM*; RORg inh: 6.31µM*

Results for Cc1c(CN2CCc3c([nH]c4ccccc34)C2C2CCCCC2)cnn1C (centres undefined) ?
Chronic BCR inh: -8.2%; MCF10A rerep: 18.4µM*; SW480 rerep: 6.0%; Giardia kill: 35.6; Gal4-VP16 FLuc: -8.6%; RORg inh: -11.3%

What do the screens show for `Cc1nn(Cc2ccc(C(=O)N3CCN(C(=O)c4ccco4)CC3)o2)c(C)c1[N+](=O)[O-]`?
Chronic BCR inh: 0.6%; MCF10A rerep: -1.2%; SW480 rerep: -6.5%; Giardia kill: 5.3; Gal4-VP16 FLuc: 0.7%; RORg inh: 5.7%

Results for CCOc1ccc(-c2nc(CSCC(=O)N3CCN(c4cccc(OC)c4)CC3)c(C)o2)cc1 ?
Chronic BCR inh: inconclusive; MCF10A rerep: -3.6%; SW480 rerep: 0.3%; Giardia kill: -16.7; Gal4-VP16 FLuc: 11.2µM*; RORg inh: 11.2µM*
